# Screening results deposited in PubChem BioAssay by National Center for Advancing Translational Sciences (NCATS).
# JMJD2A Tudor: blocks the human JMJD2A Tudor domain. AlphaScreen JMJD2A-Tudor / H3K4me3 peptide binding. Potency, µM (series often up to 114 µM), inactives show at the highest dose activity change, negative = inhibition, usual class: inhibitors. O75164. hit rate 4.4% among 390,000; also: potency is read from the fitted curve at half-maximal effect; % is scaled to controls: 0 for no effect and ±100 for the full control effect; nearly all actives have a fitted effect of over 50% in size
# BAZ2B inh: inhibitors of human BAZ2B bromodomain | Q9UIF8 | AlphaScreen BAZ2B-H3K14Ac peptide displacement | Potency, µM (titrated, usually from 114 µM), for inactives: top-dose activity change, negative = inhibition, usual class: inhibitors | hit rate 4.4% among 360,000; also: potency is read from the fitted curve at half-maximal effect; % is scaled to controls: 0 for no effect and ±100 for the full control effect; nearly all actives have a fitted effect of over 60% in size
#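 Inhibition is scored as reduced AlphaScreen emission. The BAZ2B/b-H3(5-23)K14Ac complex (50 nM each) in PBS pH 7.4, 0.01% Tween-20 meets compound (up to 110 uM) for 30 min at RT before bead addition.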
# HP1b chromo inh: blocks HP1-beta chromodomain binding to methylated histone tails. AlphaScreen HP1-beta / biotin-H3K9me3 peptide binding. Potency, µM (series often up to 114 µM), for inactives: at the top dose activity change, negative = inhibition, hits mostly inhibitors. hit rate 0.56% among 390,000; also: potency is read from the fitted curve at half-maximal effect; nearly all actives have a fitted effect of over 70% in size
#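 AlphaScreen: HP1-beta (50 nM) preformed 30 min with biotin-H3(1-18)K9me3 peptide (50 nM) in PBS pH 7.4, 0.01% Tween-20. Compound added for 30 min at RT, then streptavidin donor/nickel chelate acceptor beads (10 ug/mL) for 30 min.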
# CtBP-E1A blk: inhibitors of CtBP/E1A interaction; AlphaScreen GST-E1A/His-CtBP binding, 1536-well; stronger effect = lower value; activity change, % (test concentration not listed); hit rate 0.49% among 340,000; in the data active = activity change below about -65%; inconclusive = mostly about -30% to -63%; also: % is scaled to controls: 0 for no effect and ±100 for the full control effect
#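 AlphaScreen with 125 nM GST-E1A and 125 nM His-CtBP (5X stocks) in Tris pH 8.0, 300 mM NaCl, BSA, Tween 20, TCEP. Compounds preincubated 2 h at 37 deg C, then glutathione donor/nickel acceptor beads added for 1 h at 37 deg C in dark.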
# Six1-Eya2 blk: inhibitors of human Six1/Eya2 interaction; Q15475+O00167; AlphaScreen GST-Six1/His-Eya2 binding, biochemical; stronger effect = lower value; activity change, % (no concentration beside the values); hit rate 0.56% among 360,000; in the data active = activity change below about -65%; inconclusive = mostly about -30% to -63%; also: % is scaled to controls: 0 for no effect and ±100 for the full control effect
# Target sequence (O00167 whole entry, looked up): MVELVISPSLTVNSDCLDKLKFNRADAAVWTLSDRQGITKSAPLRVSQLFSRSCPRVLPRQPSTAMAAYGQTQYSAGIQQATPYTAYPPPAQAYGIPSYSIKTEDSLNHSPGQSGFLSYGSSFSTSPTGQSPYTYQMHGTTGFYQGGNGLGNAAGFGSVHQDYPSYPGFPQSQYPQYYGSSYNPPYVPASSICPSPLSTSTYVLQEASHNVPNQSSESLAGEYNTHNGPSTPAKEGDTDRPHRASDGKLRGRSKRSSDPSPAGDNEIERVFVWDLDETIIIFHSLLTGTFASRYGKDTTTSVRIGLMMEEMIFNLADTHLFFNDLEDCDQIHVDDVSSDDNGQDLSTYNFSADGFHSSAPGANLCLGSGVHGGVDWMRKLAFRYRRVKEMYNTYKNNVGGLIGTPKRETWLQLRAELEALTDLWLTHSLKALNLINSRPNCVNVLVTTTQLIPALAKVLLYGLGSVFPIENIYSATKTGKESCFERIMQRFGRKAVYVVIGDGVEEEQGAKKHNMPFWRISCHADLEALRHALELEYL
# Target sequence (Q15475 whole entry, looked up): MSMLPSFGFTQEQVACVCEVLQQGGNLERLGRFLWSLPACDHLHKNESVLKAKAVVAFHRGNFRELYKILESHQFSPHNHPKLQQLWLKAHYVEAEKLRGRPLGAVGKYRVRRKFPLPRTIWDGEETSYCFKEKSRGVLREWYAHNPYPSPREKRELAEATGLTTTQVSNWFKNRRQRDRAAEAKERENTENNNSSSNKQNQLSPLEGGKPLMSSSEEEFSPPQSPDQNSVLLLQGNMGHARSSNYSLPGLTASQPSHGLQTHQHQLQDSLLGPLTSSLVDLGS
#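 Homogeneous AlphaScreen proximity assay pairing GST-Six1 with His-tagged Eya2 (added as 5X mix: 250 nM and 500 nM) in 50 mM Tris pH 8.0, 300 mM NaCl, 1 mM TCEP. Glutathione donor and nickel acceptor beads; 1 h, 37 °C, dark.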
# G9a inh: inhibitors of human histone lysine methyltransferase G9a; hit rate 8.8% among 350,000; G9a H3K9 monomethylation, AlphaScreen, 2 h; Potency, µM (top dose mostly 102 µM), for the others: top-dose activity, negative = inhibition, usual class: inhibitors; Q96KQ7; also: potency is read from the fitted curve at half-maximal effect; % is scaled to controls: 0 for no effect and ±100 for the full control effect; nearly all actives have a fitted effect of over 75% in size
#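 Enzyme 20 nM + cpd, 15 min RT; add b-H3K9 pep 500 nM / SAM 20 uM; 2 h RT; anti-H3K9me1 Ab 0.5 ug/mL + SA donor / anti-rabbit acceptor beads 20 ug/mL each, 10 min; AlphaScreen read.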
# Numbers without * were called inactive; ? = inconclusive; / = no result shown; [ ] = another dose, or the depositor's remark. This is a sample that favours compounds with a hit; in the whole collection about 10% have one here. Unless noted, calls follow the shape of the dose curve; as a rule, active = well fitted inhibition curve with a large enough effect; inconclusive = small, poorly fitted or top-dose-only effect; inactive = no such curve, though single readings can be large or run the other way.
SMILES,JMJD2A Tudor,BAZ2B inh,HP1b chromo inh,CtBP-E1A blk,Six1-Eya2 blk,G9a inh
Cc1ccc(C)c(SCC(=O)OCC(=O)Nc2ncc(C(F)(F)F)cc2Cl)c1,-15%,-7%,42%,4,3,?
O=C(CN1C(=O)NC2(CCCC2)C1=O)OCc1cc(=O)n2cc(Br)ccc2n1,50µM*,?,?,1,-2,?
O=C(NN1C(=O)/C(=C/C=C/c2ccccc2)SC1=S)c1ccncc1,-35%,-33%,-16%,-6,-5,45µM*
COCCCn1[nH]c2c3c(ccc2c1=O)C(=O)c1ccccc1C3=O,-32%,?,-18%,-23,-28,7.1µM*
Cc1ccc(C)c(-c2cc(C(=O)NNC(=S)NCC(C)C)c3ccccc3n2)c1,-20%,-4%,-9%,-4,-7,10µM*
Cc1c(NS(=O)(=O)c2cccs2)cccc1-c1nc2cccnc2s1,-16%,-16%,11%[57 µM],/,3,2%
COc1ccccc1CNC(=O)CN1C(=O)CSc2ccc(S(=O)(=O)N(C)C)cc21,30%,4%,36%,/,/,6%[59 µM]
Cn1c(=O)c2[nH]c(N/N=C(/C#N)C(N)=O)nc2n(C)c1=O,-19%,?,-3%,-11,-10,14µM*
CCOC(=O)c1scc(-c2ccccc2)c1S(=O)(=O)N1CCN(c2ccc(Cl)cc2)CC1,-15%,-31%,28%,/,/,13µM*
CCOc1ccc(NC(=O)CN2CCN(C(=O)c3ccco3)CC2)cc1S(=O)(=O)N1CCCC1,-10%,-4%,20%,19,0,9%[12.7 µM]
CN1CCN(C(=O)/C=C\c2ccc(Cl)cc2)CC1,-6%,-2%,38%,7,0,-12%
COC(=O)Cc1ccc(NC(=O)c2ccc3c(c2)C(=O)N(Cc2ccco2)C3=O)cc1,-3%,-2%,30%,5,1,/
CN(CC(=O)NCc1ccc(Cl)cc1)S(=O)(=O)c1ccc2[nH]c3c(c2c1)CCCC3,?,-29%,-2%,/,/,10µM*
COc1ccc(CNc2cccc3[nH]c(C(F)(F)F)nc23)cc1OC,?,50µM*,-26%,/,-2,-29%[2.33 µM]
CCN(CC)CCCNC(=O)c1ccc2c(c1)NC(=O)C(CS(=O)(=O)Cc1ccc(F)cc1Cl)N2 (centres undefined),-18%,-10%,11%,/,/,10µM*
Cc1nc2cccnc2n1-c1cccc(C(=O)NCCc2ccc(S(N)(=O)=O)cc2)c1,11%,-9%,33%,/,/,?
O=C(Nc1ccc2nc(-c3ccco3)c(-c3ccco3)nc2c1)N1CCCC1,14µM*,/,10µM*,/,/,/
O=S(=O)(c1ccc2nc(N3CCN(c4ccccc4F)CC3)ccc2c1)N1CCCCC1,5%,-16%,17%[57 µM],/,9,18µM*
N#CC1(Nc2ccc(S(N)(=O)=O)cc2)CCCC1,-3%,/,47%,11,0,/
COc1cccc(CC(=O)NCc2ccc3c(c2)CCN3C(C)=O)c1,-6%,-12%,31%,/,/,2%[59 µM]
CCCn1c(SCC(=O)NC2CCCCC2)nnc1-c1cccnc1,1%,8%,14%,6,6,-11%[59 µM]
CCC(CC)=NNc1ccc([N+](=O)[O-])cc1[N+](=O)[O-],-17%,?,24%,-6,-11,9%
O=c1c(Cl)c(O)c2cccc3c4ccccc4n1c23,-26%,-27%,6%,-9,?,45µM*
O=C(/C=C/c1cccc(F)c1)Nc1ccc(S(=O)(=O)Nc2ncccn2)cc1,-17%,-6%,-1%,-7,-4,-35%
CCCCCCCCCc1nc2sc3c(c2c(=O)n1NC(=O)c1ccc([N+](=O)[O-])cc1)CC(C)(C)OC3,?,-32%,-5%,10,-8,?
SMILES,JMJD2A Tudor,BAZ2B inh,HP1b chromo inh,CtBP-E1A blk,Six1-Eya2 blk,G9a inh
CC(C)(C)OC(=O)NCc1n[nH]c(=S)n1C1CC1,28µM*,9%,30%,2,-5,?
O=C(CNCc1ccccc1Cl)Nc1ccccc1N1CCCCC1,22µM*,22µM*,?,-19,6,10µM*
COc1cccc(C(=O)Nc2sc3c(c2C#N)CCN(C(C)=O)C3)c1,-30%,/,?,/,-3,5µM*
COc1ccc(C(C)C)cc1S(=O)(=O)NCCc1c(C)[nH]c2ccc(C)cc12,50µM*,?,10%,/,/,?
CCOC(=O)c1sc(N(Cc2ccccc2)C(=O)CCl)nc1C,12%,-30%,85%,5,3,40µM*
CC(=O)NCCNC(=O)CCCc1nnc2n(C)c(=O)c3sccc3n12,-14%,-1%,12%,/,/,1%[59 µM]
N#Cc1cc2c(nc1SCC(=O)N1CCCCC1)CCCCC2,56µM*,10%,-20%,4,-3,2.8µM*
Cc1cc(C)c(NC(=O)Cn2ccn(-c3cccc(Cl)c3)c(=O)c2=O)c(C)c1,54%,55%,95%,/,/,28%[59 µM]
Nc1nnnn1/N=C\c1ccc(Cl)c([N+](=O)[O-])c1,-15%,3%,58%,-10,-8,40%[0.0925 µM]
COc1ccc(OC)c2c(C)cc(N3CCN(C(=O)c4ccc(F)cc4)CC3)nc12,?,50µM*,-27%,-24,-8,?
O=[N+]([O-])c1cccc(-c2nnc(-c3ccccc3F)o2)c1,-13%,-9%,14%,-2,-7,-5%
COc1cccc(C(=O)Nc2ccc(NC(=O)C3CC3)nc2)c1,-15%,-10%,-11%,-9,0,40µM*
Cc1cc2c(s1)c1cnn(Cc3ccccc3F)c(=O)c1n2Cc1ccccc1F,3%,/,/,/,/,/
Cc1ccc2c(C)c(C(=O)N3CCC(C(N)=O)(N4CCCCC4)CC3)oc2c1C,/,/,/,2,-10,/
Cc1ccccc1C(=O)NCC(=O)NNC(=S)NC(=O)c1ccccc1C,?,-2%,40%,-2,-3,10µM*
CCOc1ccc(-c2cc(OC(=O)c3ccc(F)cc3)c3c(C)oc(C)c3c(=O)c2)cc1,?,?,-9%,/,/,?
c1ccc(-c2sc3ccccc3c2-c2ccc(OCCN3CCCC3)cc2)cc1,50µM*,/,-15%,-4,-20,/
COc1ccc(C(CCN2CCCCC2)c2c(OC)cc(OC)c3c(-c4ccccc4)cc(=O)oc23)cc1 (centres undefined),?,-25%,2%,-15,-6,13%[12.7 µM]
CCCNC(=O)[C@H](C)NC(=O)c1ccc(Br)cc1,2%,0%,31%,13,5,12%
Cc1ccc[n+](CC(=O)Nc2ccc(Cl)c([N+](=O)[O-])c2)c1,-15%,-3%,20%,-2,1,/
COc1ccc(CCN(C)C(=O)CSc2nc3ccccc3c(=O)n2CC2CCCO2)cc1OC (centres undefined),-12%,/,33%,-15,-2,/
